Source: PubChem BioAssay AID504773 (Broad Institute, 2011)
Entries with a potency or affinity are not part of this list. Activity calls are given as the source filed them.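 How the source made its calls: active means polarization signal falls with dose and the fitted half-maximal concentration is at or below ten times the sample's top valid dose; inconclusive means flat curve at 30 to 70% inhibition, or poor fit; inactive means signal rises, flat within 30%, or potency beyond limit.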

target: Golgi-associated PDZ and coiled-coil motif-containing protein (Homo sapiens) (UniProt Q9HD26); assay: potency against CAL PDZ-peptide interaction – biochemical, fluorescence polarization, Cerulean-tagged CAL PDZ, cherry-picks, dose response (AID 504773); conditions: CAL PDZ-peptide binding, 1 h; series mostly up to 50 µM

outcome, inactive:
O=C(O)c1cccc(Nc2ccc([N+](=O)[O-])cn2)c1
Oc1ccc(/C=N\Nc2nncc(-c3ccccc3)n2)cc1
O=C(COc1ccc(Cl)cc1Cl)Nc1nnc(C2=COCCO2)o1
O=C(NCc1cccnc1)c1ccc(Cn2c(=S)[nH]c3ccc(Br)cc3c2=O)cc1
O=C(CCN1C(=O)c2ccccc2C1=O)CN1CCOCC1
CCC(=O)c1ccc(N2CCC(C)CC2)c(F)c1
CCC(=O)N1CCC(C(N)=O)(N2CCCCC2)CC1
CN(C)c1ccc(C(=O)OCC(=O)NC2CCCCCC2)cc1
O=C(CSc1nccc(=O)[nH]1)Nc1ccc(Oc2ccccc2)cc1
Cc1c(C)c2cc3c4c(oc3c(C)c2oc1=O)CCCC4
CN(C)C1(CNC(=O)C2CCC(=O)N(CCc3ccc(Cl)cc3)C2)CCCCC1 (configuration not stated)
Cc1cccc(NC(=O)Cn2cnc3c(oc4ccccc43)c2=O)c1C
COc1ccc(OC)c(S(=O)(=O)NCCCn2ccnc2)c1
O=C(CSc1nc2c(sc3ccccc32)c(=O)n1Cc1ccccc1)NCC1CCCO1 (configuration not stated)
O=P(O)(COc1ccccc1)COc1ccccc1
Cc1cc(C)c(S(=O)(=O)NCc2ccc3c(c2)OCO3)c(C)c1
N/C(=N\OC(=O)Cc1ccccc1[N+](=O)[O-])c1cccnc1
Cc1ccc2nc(CSc3nnc(-c4ccncc4)n3C)cc(=O)n2c1
COc1cc(NS(=O)(=O)c2ccc(NC(=S)Nc3ccccc3)cc2)nc(OC)n1
OCC1(CCOc2ccccc2)CCN(CCCn2cccn2)CC1
COc1ccc2ccn(S(=O)(=O)c3ccccc3)c2c1
Nc1nc2ccccc2cc1S(=O)(=O)c1ccccc1
COc1cc(OC)cc(C(=O)N[C@H](C(=O)Nc2nc3ccc(S(C)(=O)=O)cc3s2)C(C)C)c1
Cc1ccc(NC(=O)CN(C)CC(=O)Nc2cccc(F)c2)cc1S(=O)(=O)N1CCCCCC1
Oc1ccc(C=Nc2cccc3ccccc23)c(O)c1
CC1CCC(NC(=O)c2ccc3c(c2)S(=O)(=O)c2ccccc2C3=O)CC1 (configuration not stated)
COc1ccc(C(=O)c2ccc(C)cc2)c(OC)c1OC
COc1ccc(/C=C2\N=C(c3ccc(C)cc3)OC2=O)cc1
CCN(CC)S(=O)(=O)c1ccc2nc(NC(=O)c3ccco3)sc2c1
COc1ccc(C(C)=O)cc1COC(=O)CNC(=O)c1ccccc1F
O=C(O)CCCC(=O)N1N=C(c2ccccc2)CC1c1ccc2c(c1)OCO2 (configuration not stated)
C=CCOC(=O)C1=C(C)Nc2nc3ccccc3n2C1c1ccncc1 (configuration not stated)
CS(=O)(=O)N(CC(=O)N1CCOCC1)c1cccc(F)c1
CN=c1scc(C)n1/N=C/c1cc(Br)c(O)c(Br)c1
O=C(NC1CCCN(Cc2ccc(Cl)cc2)C1)c1cccc(N2CCCC2=O)c1 (configuration not stated)
CCOCCCNC(=S)N1CCN(c2nc(-c3ccccc3)cs2)CC1
COc1cc(S(=O)(=O)n2nc(C)cc2C)ccc1Cl
